Only some compounds are listed: those with a hit (about 5.3% of all), similar ones and a draw of the others.
Six1-Eya2 inh – blocks human Six1 binding to Eya2; Q15475+O00167; AlphaScreen GST-Six1/His-Eya2 binding, biochemical; stronger effect = lower value; actives 0.56% (n = 360,000); activity change, % (test concentration not listed); in the data active means activity change below about -65%; inconclusive means mostly about -30% to -63%; further: on the % scale 0 is the no-effect control and ±100 the full control effect
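Compounds are tested against tagged Six1 and Eya2 proteins bridged by glutathione donor and nickel acceptor beads; after a one-hour incubation at 37 °C without light, AlphaScreen emission is recorded.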
BAZ2B inh – BAZ2B (human) inhibition; Q9UIF8; AlphaScreen BAZ2B-H3K14Ac peptide displacement; Potency, µM (top dose mostly 114 µM), for inactives: top-dose activity change, negative = inhibition, most hits filed as inhibitors; actives 4.4% (n = 360,000); further: potency means the concentration at half of the fitted maximal effect; on the % scale 0 is the no-effect control and ±100 the full control effect; nearly all actives have a fitted effect of over 60% in size
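Multi-concentration screen (max 110 uM) measuring displacement of acetylated histone H3 peptide from BAZ2B by AlphaScreen, using 50 nM protein, 50 nM peptide and 10 ug/mL streptavidin donor plus Ni-chelate acceptor beads.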
TDP1 block – inhibitors of human tyrosyl-DNA phosphodiesterase TDP1 | AID 485290 | Potency, µM (highest dose often 130 µM), for the others: at the top dose activity change, negative = inhibition, usual class: inhibitors | actives 0.28% (n = 350,000) | recombinant TDP1, AlphaScreen DNA substrate cleavage | Q9NUW8; further: potency means the concentration at half of the fitted maximal effect; on the % scale 0 is the no-effect control and ±100 the full control effect; nearly all actives have a fitted effect of over 40% in size
Target sequence (Q9NUW8 whole entry, looked up): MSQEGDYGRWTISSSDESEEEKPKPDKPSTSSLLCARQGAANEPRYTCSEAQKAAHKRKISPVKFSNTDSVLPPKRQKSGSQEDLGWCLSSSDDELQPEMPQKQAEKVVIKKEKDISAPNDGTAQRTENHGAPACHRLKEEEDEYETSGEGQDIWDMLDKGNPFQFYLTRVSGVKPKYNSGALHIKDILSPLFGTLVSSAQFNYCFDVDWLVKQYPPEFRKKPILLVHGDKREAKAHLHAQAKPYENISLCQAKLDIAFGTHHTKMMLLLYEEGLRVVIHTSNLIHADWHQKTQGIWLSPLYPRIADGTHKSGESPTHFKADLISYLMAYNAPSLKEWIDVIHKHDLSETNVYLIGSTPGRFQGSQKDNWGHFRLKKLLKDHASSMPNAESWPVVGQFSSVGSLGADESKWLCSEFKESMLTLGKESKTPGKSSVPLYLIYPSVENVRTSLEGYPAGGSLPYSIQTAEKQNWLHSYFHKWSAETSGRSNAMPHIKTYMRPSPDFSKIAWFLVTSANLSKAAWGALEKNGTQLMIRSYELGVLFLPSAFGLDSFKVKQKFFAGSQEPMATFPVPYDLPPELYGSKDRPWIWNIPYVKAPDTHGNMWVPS
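Signal: AlphaScreen proximity between streptavidin donor and anti-FITC acceptor beads on intact substrate. Reaction: Tdp1 1 nM, substrate 15 nM final, 5 min RT after 15 min compound preincubation.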
CtBP-E1A blk – CtBP/E1A binding inhibition | actives 0.49% (n = 340,000) | AlphaScreen GST-E1A/His-CtBP binding, 1536-well; stronger effect = lower value | activity change, % (no concentration beside the values); in the data active means activity change below about -65%; inconclusive means mostly about -30% to -63%; further: on the % scale 0 is the no-effect control and ±100 the full control effect
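GST-E1A and His-tagged CtBP (125 nM each as 5X stock) were preincubated with pin-transferred compound for 2 h at 37 °C in the dark, then glutathione donor and nickel acceptor beads were added for 1 h before AlphaScreen reading.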
JMJD2A Tudor inh – JMJD2A Tudor domain (human) inhibition | O75164 | AlphaScreen JMJD2A-Tudor / H3K4me3 peptide binding | Potency, µM (series often up to 114 µM), for the others: at the highest dose activity change, negative = inhibition, actives largely listed as inhibitors | actives 4.4% (n = 390,000); further: potency means the concentration at half of the fitted maximal effect; on the % scale 0 is the no-effect control and ±100 the full control effect; nearly all actives have a fitted effect of over 50% in size
HP1b chromo inh – inhibitors of HP1-beta chromodomain binding to methylated histone tails; AlphaScreen HP1-beta / biotin-H3K9me3 peptide binding; P83916; Potency, µM (top dose mostly 114 µM), for inactives: at the top dose activity change, negative = inhibition, usual class: inhibitors; actives 0.56% (n = 390,000); further: potency means the concentration at half of the fitted maximal effect; nearly all actives have a fitted effect of over 70% in size
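Compound inhibition of the preformed complex between 50 nM HP1-beta and 50 nM biotinylated H3K9me3 peptide was read by AlphaScreen. Buffer was PBS pH 7.4 with 0.01% Tween-20. Incubations ran 30 min at room temperature, with 10 ug/mL donor/acceptor beads.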
* = called active by the depositor; u = inconclusive; x = not tested or not shown; [ ] = another dose, or the depositor's remark. Unless noted, the call rests on the fitted dose curve; in most records, active means well fitted inhibition curve with a large enough effect; inconclusive means small, poorly fitted or top-dose-only effect; inactive means no such curve, though single readings can be large or run the other way.

SMILES	Six1-Eya2 inh	BAZ2B inh	TDP1 block	CtBP-E1A blk	JMJD2A Tudor inh	HP1b chromo inh
CSc1n[nH]c(NC(C)=O)n1	3	u	3%	-3	11µM*	-10%
Cc1cccc(NC(=O)CCS(=O)(=O)c2ccc3c(c2)n(C)c(=O)c(=O)n3C)c1C	x	33%	8%	x	9%	42%
O=C(O)Cn1nnc(-c2cccs2)n1	7	-2%	-2%	-19	-4%	11%
COc1cc(CNc2ccc(N3CCCCC3)cc2)ccc1OCC(=O)NC(C)(C)C	u	32µM*	11%	u	45µM*	u
CCOc1ccccc1CNC(=O)c1c(C)oc2ncnc(N3CCOCC3)c12	x	7%[57.1 µM]	4%	x	11%	34%
CCn1c(C(=O)N2CCC(C(=O)N3CCN(c4cc(C)ccc4C)CC3)CC2)cc2sccc21	x	22µM*	5%	x	22µM*	u
CN1CCN(C(=O)NC2CCCCC2)CC1	6	50µM*	0%	10	8.9µM*	u
O=C(C[C@H]1C[C@H](C(=O)N2CCOCC2)[C@@]2(CCC3CCCC3)c3[nH]c4cc(-c5ccco5)ccc4c3CCN2C1=O)NCCCn1ccnc1	-18	x	x	-24	56µM*	u
CCc1n[nH]c(=S)n1/N=C/c1cc(Br)c(O)c(OC)c1	-9	-18%	7%	x	5.6µM*	29%
COc1ccc(Cn2nnnc2C(c2ccc(N(C)C)cc2)N2CCC(C(N)=O)CC2)cc1 (stereo unspecified)	-17	50µM*	5%	-4	u	u
CCN(CC)C(=O)Cn1c(=O)n(CCCCCC(=O)NCc2ccc3c(c2)OCO3)c(=O)c2sccc21	x	3%	-11%	x	-3%	19%
CC(CNCC1CCCO1)COc1cccc2ccccc12 (stereo unspecified)	-3	u	-9%	14	1.8µM*	u
Nc1nc2[nH]c(=S)[nH]c2c(=O)[nH]1	x	x	1%	x	u	u
CCOc1cc(CN2CCN(CCOCCO)CC2)ccc1OC	0	-12%	3%	6	-9%	28%
CCCCCC(=O)NNC(=S)NC(=O)c1ccccc1[N+](=O)[O-]	2	-29%	0%	-13	-13%	21%
CCOC(=O)c1cc(-c2ccccc2)n(CC(=O)Nc2ccc(OC)cc2OC)c1C	x	-6%	9%	x	22µM*	46%
CCC(=O)N1CCc2cc(Br)cc(S(=O)(=O)CCC(=O)Nc3cccc(Cl)c3)c21	x	-30%	-6%	x	-24%	14%
O=C(Cc1ccccc1)NCC(=O)Nc1ccc(OC(F)(F)F)cc1	1	-12%	4%	11	-8%	28%
Cc1ccc(C)c(OCC(O)CN2CCN(CCN3C(=O)c4cccc5cccc(c45)C3=O)CC2)c1 (stereo unspecified)	u	50µM*	0%	-26	u	-38%
O=C(CSc1nnc(SCc2ccccc2)s1)N/N=C/C=C\c1ccco1	-20	14µM*	u	0	13µM*	u
C=CC[n+]1ccc(/C=C2\C=Cc3cc(C)ccc3N2CC)c2ccccc21	-73*	14µM*	10%	-21	20µM*	u
CCn1c(-c2nn(C)cc2Cl)n[nH]c1=S	3	-6%	3%	4	6.3µM*	24%
CC(=O)OCC1OC(C#CCCc2ccccc2)C=CC1OC(C)=O (stereo unspecified)	x	x	3%[21 µM]	x	x	x
CCn1c(-c2ccccc2)csc1=Nc1ccc(O)cc1	u	20µM*	10%	u	32µM*	u
CC1=NN(c2ccccc2)C(=O)C1=Cc1ccccc1	-15	x	x	-5	x	x
SMILES	Six1-Eya2 inh	BAZ2B inh	TDP1 block	CtBP-E1A blk	JMJD2A Tudor inh	HP1b chromo inh
O=C(Nc1c(C(=O)c2ccccc2)oc2ccccc12)c1cc(=O)c2ccccc2o1	x	1%	10%	x	0%	42%
c1cn(CCCNC2CCCCCCC2)cn1	-22	x	x	0	40µM*	u
O=C1CCc2cc([S+](=O)([O-])NC3CCOCC3)ccc2N1	x	x	1%	x	-16%	x
COc1ccc(OC)c(NC(=O)C2=C(C)C(=O)OC23CCN(C(C)C)CC3)c1	x	-1%	3%	x	-1%	24%
COc1ccccc1/C(C)=N/NC(=O)c1nnn(-c2nonc2N)c1C(C)C	3	-5%	1%	-7	20µM*	15%
C=C(C)C(=O)Nc1cccc(C2=NOC3(C2)C[C@@H](C(N)=O)N(C(=O)C(=C)C)C3)c1 (stereo partly specified)	-3	5µM*	x	9	7.9µM*	8.9µM*
C/C=C/C=N/Nc1nc(C)cc(=O)[nH]1	-4	50µM*	-5%	-5	1.6µM*	22%
COc1cccc(/C=N/NC(=O)c2ccncc2)c1OC(=O)c1ccc(Br)cc1	u	-23%	5%	-81*	u	13%
Nc1ccc(N2CCCC2)c(S(=O)(=O)Nc2cccc(C(F)(F)F)c2)c1	-15	x	7%	-19	45µM*	u
Cc1c(Nc2cc(N3CCOCC3)c3nonc3c2[N+](=O)[O-])c(=O)n(-c2ccccc2)n1C	x	-19%	3%	x	x	x
CCOC(=O)N1CCN(Cc2nc3cc(NC(=O)c4ccc(F)cc4)ccc3n2C(C)C)CC1	x	-26%	2%	x	-22%	37%
Fc1ccc(C2c3[nH]c4ccccc4c3CCN2CCCn2cccn2)cc1 (stereo unspecified)	-8	40µM*	x	-9	u	-18%
Cc1ccc(OCC(=O)Nc2ccc([N+](=O)[O-])cc2)cc1	2	-3%	-1%	6	-8%	33%
Cc1cccnc1Nc1nc(-c2ccccc2)cs1	-5	-21%	7%	0	-15%	8%
COC(=O)NC(c1cccc(C)c1)[C@]1(C(C)=O)CCOC1=O (stereo partly specified)	x	x	-3%[21 µM]	x	x	x
Fc1cccc(CCN2CCNC[C@@H]2Cc2ccccc2)c1	0	x	x	-2	56µM*	14%

Bioassay records as filed in PubChem.
